Assay results published in PubChem BioAssay.
The source made the active and inactive calls.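 Rule for the calls, unless noted: active = percent response above 42, roughly 3 SD of non-fluorescent test compounds; inactive = the rest.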

What was measured:
[1] = reduced mouse 2C T cell binding to pMHC/ICAM-1 vesicles – MLPCN validation set, flow cytometry, LFA-1/ICAM-1 modulator project, pilot screen (AID 2523;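 active = response below a set limit, under 55% cells CD8-positive and vesicle-bound, and CD8 cells' 90th-percentile brightness under 279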;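 for vesicle binding response: mean PE anti-B7-1 fluorescence of CD8+ cells relative to row control; 100% = QL9-loaded vesicles with DMSO vehicle in the same plate row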); conditions: 2C mouse CD8+ T cells, at 7 µM, stronger effect = lower value; double positive events: measured here: CD8+/vesicle+ event percentage
[2] = target: Integrin beta-1 (Homo sapiens) + Integrin alpha-4 (Homo sapiens) (UniProt P13612+P05556); assay: alpha4beta1 integrin LIBS antibody binding reduction – U937 cells, HUTS-21 mAb, flow cytometry, validation set, VLA-4 allosteric modulator project, pilot screen (AID 2674;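 active = inhibition above 50%, about 3 SD of the validation set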;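 note: antibody binding induced by the VLA-4 ligand LDV present at three times its Kd; 0% = LDV ligand with antibody and no compound and 100% = antibody without LDV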); conditions: HUTS-21 LIBS mAb binding, at 6.7 µM, stronger effect = higher value, binding induced by LDV ligand
[3] = calorie-restriction mimetic ROS inhibitors, yeast – validation compound set, pilot screen (AID 2706;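 active = superoxide response below 65% of plate, a cut near 3 SD across the whole screen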;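 note: yeast exposed to compound for one week at 30 degrees C before staining; 100% = mean of all compound wells on the same plate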); conditions: S. cerevisiae aging, superoxide DHE fluorescence; at 10 µM, stronger effect = lower value
[4] = target: Beta-adrenergic receptor kinase 1 (Homo sapiens) (UniProt P25098); assay: GRK2 binders displacing RNA aptamer, biochemical, validation, human GRK2, bead flow cytometry (AID 488806;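 active = aptamer binding inhibition above 30%, about 3 SD of noise from non-fluorescent compounds; inactive = inhibition at or below 30%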); conditions: bead-bound GRK2, FAM-aptamer displacement, at 10 µM, stronger effect = higher value
[5] = target: Beta-2 adrenergic receptor (Homo sapiens) (UniProt P07550); assay: agonist-induced loss of surface beta2AR – cell-based, FAP fluorogen, flow cytometry, validation set, pilot screen (AID 504459); conditions: Am2.2-beta2AR cells, at 10 µM, stronger effect = higher value;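 note: agonist-driven loss of surface beta2AR via internalization measured by FAP dye flow cytometry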
[6] = target: AP-2 complex subunit beta (Homo sapiens) (UniProt P63010); assay: beta-arrestin/AP2 interaction blockers – biochemical, validation set, GST-AP2 beads, flow cytometry, pilot screen (AID 504541;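 active = inhibition above 54%, about 3 SD of non-fluorescent compounds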;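 note: AP2 carries R879A mutation and is captured from E. coli lysate; bead-bound FITC arrestin peptide fluorescence measuring arrestin peptide binding to AP2; 0% = DMSO wells and 100% = excess unlabeled arrestin peptide control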); conditions: FITC arrestin peptide, at 10 µM, stronger effect = higher value, AP2 beta2 appendage fragment, R879A mutant
[7] = cytosolic pH regulators acting via V-ATPase – S. cerevisiae, pHLuorin, HTS validation (AID 504600; in the data active = response above about 15%;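 note: plate controls were DMSO for no effect and reference compound for full effect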); conditions: V-ATPase proton transport, at 10 µM, stronger effect = higher value
[8] = tested on: anti-desmoglein-3 scFv antibody binding to human DSG3; assay: blockers of pathogenic pemphigus antibody–desmoglein-3 binding – biochemical, validation compound set, bead-based, flow cytometry, pilot screen (AID 588368;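 active = binding below the plate cutoff, the plate median minus 3 SD, with a reading above zero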;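 note: signal is the median channel fluorescence of bead-bound GFP antibody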); conditions: Protein G beads, DSG3-Fc, scFv-GFP binding, at 10 µM, stronger effect = lower value
[9] = Nile Red efflux blockade in pump-expressing yeast – validation compound set, multiplex, phenotypic, pilot screen (AID 588506;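 active = efflux inhibition above 0.42, the validation set average plus 4 SD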;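 note: Nile Red retained in cells so higher fluorescence means more efflux inhibition; 0 = negative control wells and 1 = enniatin B 25 µM full block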); conditions: S. cerevisiae pump-expressing triplex, Nile Red efflux flow cytometry; at 10 µM; stronger effect = higher value; the pumps come from Candida albicans
[10] = target: ATP-binding cassette sub-family B member 6 (Homo sapiens) (UniProt Q9NP58); assay: blockers of ABCB6-driven porphyrin uptake – K562-ABCB6 cells, flow cytometry, validation set, pilot screen (AID 588550;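 active = inhibition above the screen-wide mean plus 3 SD, about 51%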;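 note: 0% = DMSO wells and 100% = benzethonium chloride 70 µM positive control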); conditions: K562-ABCB6 porphyrin accumulation, 1 h, at 10 µM, stronger effect = higher value
[11] = AML differentiation inducers, ER-HoxA9 marrow cells – cell-based, GFP/MAC1 double positive, flow cytometry, validation set, primary screen (AID 588685;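 active = differentiation response of at least 50%, scaled between solvent and reference control, from cells with both markers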;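 note: compound exposure lasts four days before antibody staining and flow analysis; 0% = DMSO wells and 100% = 5 µM fulvestrant positive control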); conditions: stronger effect = higher value, normalized: vehicle 0, fulvestrant 100

Beta-adrenergic receptor kinase 1 (Homo sapiens), sequence (P25098 whole entry, looked up): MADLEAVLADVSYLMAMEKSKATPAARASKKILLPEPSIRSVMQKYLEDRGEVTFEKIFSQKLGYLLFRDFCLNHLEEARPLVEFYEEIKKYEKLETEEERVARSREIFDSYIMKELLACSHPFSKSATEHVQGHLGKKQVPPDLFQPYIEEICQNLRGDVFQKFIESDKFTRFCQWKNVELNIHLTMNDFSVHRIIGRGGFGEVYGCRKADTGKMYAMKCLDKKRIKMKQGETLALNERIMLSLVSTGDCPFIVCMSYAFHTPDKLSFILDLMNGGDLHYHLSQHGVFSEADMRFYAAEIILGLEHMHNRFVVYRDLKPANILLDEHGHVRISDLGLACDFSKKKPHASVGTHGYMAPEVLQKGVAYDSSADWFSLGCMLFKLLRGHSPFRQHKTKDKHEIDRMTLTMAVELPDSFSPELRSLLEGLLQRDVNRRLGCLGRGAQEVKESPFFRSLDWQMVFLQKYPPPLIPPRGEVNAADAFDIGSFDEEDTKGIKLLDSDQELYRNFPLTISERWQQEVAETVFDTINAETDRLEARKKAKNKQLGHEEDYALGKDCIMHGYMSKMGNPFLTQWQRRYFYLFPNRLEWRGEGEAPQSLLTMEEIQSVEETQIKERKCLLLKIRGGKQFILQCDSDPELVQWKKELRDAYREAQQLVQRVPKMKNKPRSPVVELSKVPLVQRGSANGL
Integrin beta-1 (Homo sapiens) + Integrin alpha-4 (Homo sapiens), sequence (P05556 whole entry, looked up): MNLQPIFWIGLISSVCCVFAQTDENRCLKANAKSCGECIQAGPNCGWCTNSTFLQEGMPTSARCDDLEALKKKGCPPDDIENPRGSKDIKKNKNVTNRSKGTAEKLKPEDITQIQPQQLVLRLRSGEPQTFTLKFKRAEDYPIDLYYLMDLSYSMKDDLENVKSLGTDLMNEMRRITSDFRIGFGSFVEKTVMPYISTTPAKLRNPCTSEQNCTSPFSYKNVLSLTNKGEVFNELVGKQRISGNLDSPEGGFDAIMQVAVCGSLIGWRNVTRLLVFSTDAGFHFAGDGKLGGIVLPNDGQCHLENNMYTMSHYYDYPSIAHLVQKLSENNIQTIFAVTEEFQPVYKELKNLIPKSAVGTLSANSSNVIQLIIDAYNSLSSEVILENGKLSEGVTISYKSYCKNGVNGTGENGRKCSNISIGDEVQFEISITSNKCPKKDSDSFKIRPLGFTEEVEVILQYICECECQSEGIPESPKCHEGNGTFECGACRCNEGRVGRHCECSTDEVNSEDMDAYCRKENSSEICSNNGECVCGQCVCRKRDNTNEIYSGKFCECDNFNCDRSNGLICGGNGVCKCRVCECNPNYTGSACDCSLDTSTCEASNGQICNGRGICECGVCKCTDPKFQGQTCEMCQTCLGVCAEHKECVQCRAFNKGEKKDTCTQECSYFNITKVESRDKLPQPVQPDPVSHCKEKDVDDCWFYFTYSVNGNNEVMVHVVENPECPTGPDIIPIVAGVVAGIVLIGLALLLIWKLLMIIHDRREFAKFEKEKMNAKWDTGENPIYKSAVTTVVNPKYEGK
Integrin beta-1 (Homo sapiens) + Integrin alpha-4 (Homo sapiens), sequence (P13612 whole entry, looked up): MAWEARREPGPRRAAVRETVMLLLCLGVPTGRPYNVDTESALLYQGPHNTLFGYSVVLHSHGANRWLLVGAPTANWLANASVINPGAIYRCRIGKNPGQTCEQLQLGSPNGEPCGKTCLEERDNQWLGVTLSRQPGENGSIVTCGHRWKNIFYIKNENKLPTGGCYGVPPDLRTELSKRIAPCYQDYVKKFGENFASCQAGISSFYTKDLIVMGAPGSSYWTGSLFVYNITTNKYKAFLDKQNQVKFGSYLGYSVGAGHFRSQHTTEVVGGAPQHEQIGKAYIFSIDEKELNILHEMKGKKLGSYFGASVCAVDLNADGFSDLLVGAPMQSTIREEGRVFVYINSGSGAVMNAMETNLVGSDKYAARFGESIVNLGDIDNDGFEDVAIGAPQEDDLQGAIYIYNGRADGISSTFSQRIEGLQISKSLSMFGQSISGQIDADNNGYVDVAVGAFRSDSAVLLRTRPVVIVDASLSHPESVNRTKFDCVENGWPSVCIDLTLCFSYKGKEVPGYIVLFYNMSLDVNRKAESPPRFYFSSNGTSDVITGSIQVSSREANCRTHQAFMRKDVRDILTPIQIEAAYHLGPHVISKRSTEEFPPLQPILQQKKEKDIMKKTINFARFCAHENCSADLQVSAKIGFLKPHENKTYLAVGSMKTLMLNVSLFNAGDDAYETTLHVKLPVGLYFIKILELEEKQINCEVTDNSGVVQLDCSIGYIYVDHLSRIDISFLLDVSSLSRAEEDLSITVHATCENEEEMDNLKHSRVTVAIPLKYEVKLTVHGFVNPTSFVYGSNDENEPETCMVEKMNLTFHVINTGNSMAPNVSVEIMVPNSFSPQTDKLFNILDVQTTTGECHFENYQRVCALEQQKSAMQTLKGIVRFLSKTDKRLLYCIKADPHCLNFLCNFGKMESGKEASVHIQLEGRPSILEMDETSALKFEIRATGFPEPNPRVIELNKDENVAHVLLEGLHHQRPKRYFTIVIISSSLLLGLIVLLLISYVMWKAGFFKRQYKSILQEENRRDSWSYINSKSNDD
Beta-2 adrenergic receptor (Homo sapiens), sequence (P07550 whole entry, looked up): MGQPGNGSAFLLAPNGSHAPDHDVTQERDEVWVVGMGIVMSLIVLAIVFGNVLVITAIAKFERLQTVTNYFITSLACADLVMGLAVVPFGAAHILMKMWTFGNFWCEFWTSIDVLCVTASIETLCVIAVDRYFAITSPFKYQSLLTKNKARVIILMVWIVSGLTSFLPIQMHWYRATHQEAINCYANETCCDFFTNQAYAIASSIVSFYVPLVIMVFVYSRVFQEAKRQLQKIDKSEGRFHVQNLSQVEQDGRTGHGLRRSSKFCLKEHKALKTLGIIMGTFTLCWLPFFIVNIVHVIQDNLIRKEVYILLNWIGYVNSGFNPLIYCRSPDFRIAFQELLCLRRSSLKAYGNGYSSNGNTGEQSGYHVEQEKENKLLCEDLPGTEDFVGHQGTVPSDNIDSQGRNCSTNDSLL
ATP-binding cassette sub-family B member 6 (Homo sapiens), sequence (Q9NP58 whole entry, looked up): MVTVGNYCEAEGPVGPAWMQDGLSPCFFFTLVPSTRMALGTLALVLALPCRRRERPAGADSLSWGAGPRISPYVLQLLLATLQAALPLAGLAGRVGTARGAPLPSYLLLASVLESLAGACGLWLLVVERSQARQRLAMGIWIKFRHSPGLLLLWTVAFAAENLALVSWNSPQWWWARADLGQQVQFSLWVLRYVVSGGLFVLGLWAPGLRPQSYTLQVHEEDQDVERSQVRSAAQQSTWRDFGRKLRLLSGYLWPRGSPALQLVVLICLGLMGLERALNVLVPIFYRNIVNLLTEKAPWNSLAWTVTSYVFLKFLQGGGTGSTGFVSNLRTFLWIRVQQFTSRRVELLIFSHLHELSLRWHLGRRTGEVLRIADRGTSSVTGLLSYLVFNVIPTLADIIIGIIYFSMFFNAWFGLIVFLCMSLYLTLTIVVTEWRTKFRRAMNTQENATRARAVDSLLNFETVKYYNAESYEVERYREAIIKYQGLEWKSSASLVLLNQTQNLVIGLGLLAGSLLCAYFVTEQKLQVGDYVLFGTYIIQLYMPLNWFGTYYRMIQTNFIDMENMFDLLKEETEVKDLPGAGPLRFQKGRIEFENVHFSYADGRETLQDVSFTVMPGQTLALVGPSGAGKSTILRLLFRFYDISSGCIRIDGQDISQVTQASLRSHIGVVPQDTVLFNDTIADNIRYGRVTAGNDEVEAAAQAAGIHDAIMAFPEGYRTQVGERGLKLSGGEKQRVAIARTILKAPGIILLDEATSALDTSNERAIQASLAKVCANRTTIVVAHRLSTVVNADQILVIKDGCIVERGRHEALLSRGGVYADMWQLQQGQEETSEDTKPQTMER
AP-2 complex subunit beta (Homo sapiens), sequence (P63010 whole entry, looked up, the tested form may be a part, one chain of several): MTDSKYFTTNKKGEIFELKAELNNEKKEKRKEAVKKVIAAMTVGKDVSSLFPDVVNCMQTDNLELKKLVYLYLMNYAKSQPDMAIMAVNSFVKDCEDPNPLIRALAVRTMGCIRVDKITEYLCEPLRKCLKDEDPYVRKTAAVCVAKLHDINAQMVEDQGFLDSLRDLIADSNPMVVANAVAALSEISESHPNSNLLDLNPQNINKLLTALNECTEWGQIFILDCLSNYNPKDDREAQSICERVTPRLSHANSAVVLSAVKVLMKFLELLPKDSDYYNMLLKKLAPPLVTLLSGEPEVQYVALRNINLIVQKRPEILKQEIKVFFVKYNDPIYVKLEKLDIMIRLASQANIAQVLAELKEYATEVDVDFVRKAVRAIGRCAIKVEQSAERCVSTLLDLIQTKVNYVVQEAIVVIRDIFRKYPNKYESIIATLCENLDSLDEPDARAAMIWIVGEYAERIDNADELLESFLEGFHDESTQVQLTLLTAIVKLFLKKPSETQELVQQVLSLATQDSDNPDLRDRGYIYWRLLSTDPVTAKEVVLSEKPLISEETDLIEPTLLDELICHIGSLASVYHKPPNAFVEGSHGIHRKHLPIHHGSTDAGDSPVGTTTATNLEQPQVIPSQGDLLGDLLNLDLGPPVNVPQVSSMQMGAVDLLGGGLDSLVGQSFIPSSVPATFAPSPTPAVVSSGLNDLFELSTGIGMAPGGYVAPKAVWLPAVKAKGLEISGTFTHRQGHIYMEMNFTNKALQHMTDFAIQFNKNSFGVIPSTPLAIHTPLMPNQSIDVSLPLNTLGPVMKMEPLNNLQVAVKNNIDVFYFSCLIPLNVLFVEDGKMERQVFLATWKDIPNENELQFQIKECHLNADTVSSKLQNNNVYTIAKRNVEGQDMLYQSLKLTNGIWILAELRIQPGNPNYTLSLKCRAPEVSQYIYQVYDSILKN

With CC(=O)c1cn(C)c(=O)[nH]c1=O the double positive events [1] was 60.8%, the vesicle binding response [1] was 243% (inactive) and the inhibition [2] was -7.25% (inactive). For the same molecule, the superoxide response (% of plate) [3] was 103% (inactive), the aptamer binding inhibition [4] was 3% (inactive) and the response [5] was 72.3% (active). The inhibition [6] was -5.48% (inactive), the response [7] was 0.64% (inactive) and the binding (% of control) [8] was 107% (inactive). The efflux inhibition (fraction of control) [9] was -0.24 (inactive), the inhibition [10] was 2% (inactive) and the differentiation response [11] was -8.8% (inactive).
With Cc1oc2c(CN3CCCC3)c(O)ccc2c(=O)c1-c1ccc(Cl)cc1 the double positive events [1] was 75.9%, the vesicle binding response [1] was 328% (inactive) and the inhibition [2] was 3.14% (inactive). The superoxide response (% of plate) [3] was 81.5% (inactive), the aptamer binding inhibition [4] was 1% (inactive) and the response [5] was -23.2% (inactive). For the same molecule, the inhibition [6] was 6.26% (inactive), the response [7] was -0.55% (inactive) and the binding (% of control) [8] was 96.9% (inactive). For the same molecule, the efflux inhibition (fraction of control) [9] was 0 (inactive), the inhibition [10] was 10% (inactive) and the differentiation response [11] was -1.05% (inactive).
With O=C1Nc2ccc3sc4ccccc4c3c2C1=O the double positive events [1] was 62%, the vesicle binding response [1] was 162% (inactive) and the inhibition [2] was 9.63% (inactive). The superoxide response (% of plate) [3] was 111% (inactive), the aptamer binding inhibition [4] was 1% (inactive) and the response [5] was 3.08% (inactive). The inhibition [6] was -0.66% (inactive), the response [7] was -7.6% (inactive) and the binding (% of control) [8] was 102% (inactive). For the same molecule, the efflux inhibition (fraction of control) [9] was -0.19 (inactive), the inhibition [10] was -15% (inactive) and the differentiation response [11] was -0.18% (inactive).
In the case of CC1/C(=C\c2ccc(Cl)cc2)C(=O)C2CC1C2(C)C (configuration not stated), the double positive events [1] is reported as 60.1%, the vesicle binding response [1] is reported as 168% (inactive) and the inhibition [2] is reported as -3.16% (inactive). For the same molecule, the superoxide response (% of plate) [3] was 94.9% (inactive), the aptamer binding inhibition [4] was 2% (inactive) and the response [5] was -15.2% (inactive). For the same molecule, the inhibition [6] was -1.54% (inactive), the response [7] was 0.95% (inactive) and the binding (% of control) [8] was 99.9% (inactive). For the same molecule, the efflux inhibition (fraction of control) [9] was 0.05 (inactive), the inhibition [10] was 9% (inactive) and the differentiation response [11] was -5.6% (inactive).
In the case of C#CCN(C)CCCOc1ccc(Cl)cc1Cl, the double positive events [1] is reported as 56.3%, the vesicle binding response [1] is reported as 64.3% (inactive) and the inhibition [2] is reported as -7.12% (inactive). For the same molecule, the superoxide response (% of plate) [3] was 96.4% (inactive), the aptamer binding inhibition [4] was 0% (inactive) and the response [5] was -6.11% (inactive). The inhibition [6] was -2.33% (inactive), the response [7] was 1.85% (inactive) and the binding (% of control) [8] was 96.3% (inactive). For the same molecule, the efflux inhibition (fraction of control) [9] was 0.3 (inactive), the inhibition [10] was 12% (inactive) and the differentiation response [11] was -1.64% (inactive).
With CC(=O)NCCCC(=O)NC(CCC(=O)OCc1ccccc1)C(=O)OCc1ccccc1 (configuration not stated) the double positive events [1] was 72.6%, the vesicle binding response [1] was 425% (inactive) and the inhibition [2] was 5.03% (inactive). For the same molecule, the superoxide response (% of plate) [3] was 86.7% (inactive), the aptamer binding inhibition [4] was 1% (inactive) and the response [5] was 6.65% (inactive). The inhibition [6] was -8.67% (inactive), the response [7] was -0.06% (inactive) and the binding (% of control) [8] was 96.8% (inactive). The efflux inhibition (fraction of control) [9] was 0.4 (inactive), the inhibition [10] was 2% (inactive) and the differentiation response [11] was 34.4% (inactive).
In the case of COc1ccc(/C=C2\CCc3ccccc3C2=O)c(OC)c1OC, the double positive events [1] is reported as 68.5%, the vesicle binding response [1] is reported as 262% (inactive) and the inhibition [2] is reported as 2.3% (inactive). For the same molecule, the superoxide response (% of plate) [3] was 94.8% (inactive), the aptamer binding inhibition [4] was 3% (inactive) and the response [5] was -0.85% (inactive). The inhibition [6] was -2.94% (inactive), the response [7] was 5.35% (inactive) and the binding (% of control) [8] was 102% (inactive). For the same molecule, the efflux inhibition (fraction of control) [9] was 0.15 (inactive), the inhibition [10] was 5% (inactive) and the differentiation response [11] was 31.2% (inactive).
With COc1ccc(NC(=S)NCCc2c[nH]c3ccccc23)cc1 the double positive events [1] was 69.3%, the vesicle binding response [1] was 445% (inactive) and the inhibition [2] was -1.97% (inactive). For the same molecule, the superoxide response (% of plate) [3] was 111% (inactive), the aptamer binding inhibition [4] was 1% (inactive) and the response [5] was -13.3% (inactive). For the same molecule, the inhibition [6] was -10.2% (inactive), the response [7] was -1.54% (inactive) and the binding (% of control) [8] was 108% (inactive). For the same molecule, the efflux inhibition (fraction of control) [9] was 0 (inactive), the inhibition [10] was 8% (inactive) and the differentiation response [11] was -6.96% (inactive).
In the case of NC(N)=NC(=O)c1nc(Cl)c(N)nc1N, the double positive events [1] is reported as 62.4%, the vesicle binding response [1] is reported as 206% (inactive) and the inhibition [2] is reported as 7.4% (inactive). For the same molecule, the superoxide response (% of plate) [3] was 87% (inactive), the aptamer binding inhibition [4] was 0% (inactive) and the response [5] was -22.4% (inactive). The inhibition [6] was -4.43% (inactive), the response [7] was -1.82% (inactive) and the binding (% of control) [8] was 104% (inactive). The efflux inhibition (fraction of control) [9] was -0.04 (inactive), the inhibition [10] was -2% (inactive) and the differentiation response [11] was -3.02% (inactive).
For Cn1cc(CN(CCO)Cc2cccs2)c(-c2cccc(Cl)c2)n1, the double positive events [1] was 55.3%, the vesicle binding response [1] was 159% (inactive) and the inhibition [2] was -1.79% (inactive). The superoxide response (% of plate) [3] was 92.3% (inactive), the aptamer binding inhibition [4] was 3% (inactive) and the response [5] was 32.8% (inactive). For the same molecule, the inhibition [6] was -0.41% (inactive), the response [7] was 1.36% (inactive) and the binding (% of control) [8] was 99.3% (inactive). For the same molecule, the efflux inhibition (fraction of control) [9] was -0.06 (inactive), the inhibition [10] was 5% (inactive) and the differentiation response [11] was -8.8% (inactive).
In the case of O=c1ccc2ccccc2o1, the double positive events [1] is reported as 62.3%, the vesicle binding response [1] is reported as 162% (inactive) and the inhibition [2] is reported as -3.77% (inactive). The superoxide response (% of plate) [3] was 95.1% (inactive), the aptamer binding inhibition [4] was -7% (inactive) and the response [5] was 0.92% (inactive). The inhibition [6] was 1.88% (inactive), the response [7] was -9% (inactive) and the binding (% of control) [8] was 103% (inactive). For the same molecule, the efflux inhibition (fraction of control) [9] was -0.02 (inactive), the inhibition [10] was -8% (inactive) and the differentiation response [11] was 2.74% (inactive).
